# Screens deposited in PubChem by National Center for Advancing Translational Sciences (NCATS).
# TDP1 cell noCPT: qHTS for Inhibitors of human tyrosyl-DNA phosphodiesterase 1 (TDP1): qHTS in cells in absence of CPT. Potency, µM (series often up to 46.2 µM), for the others: at the top dose activity change, negative = growth inhibition, actives largely listed as inhibitors. DT40 Tdp1-/- hTDP1 cells, no CPT, ATP luminescence, 48 h. 15% of 420,000 active; further: on the % scale 0 is the no-effect control and ±100 the full control effect; nearly all actives have a fitted effect of over 55% in size
#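 Chicken DT40 Tdp1-/- cells stably complemented with human TDP1 were seeded at 400 cells/well with DMSO in place of 20 nM camptothecin. After compound pinning, cells grew at least 48 hr at 37 °C; viability read by CellTiter-Glo luminescence.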
# TDP1 cell CPT: growth inhibition of DT40 Tdp1-/-;hTDP1 cells with camptothecin (screen for TDP1 inhibitors) | chicken DT40 Tdp1-/-;hTDP1 cells + 20 nM CPT, ATP luminescence, 48 h | Potency, µM (top dose mostly 46.2 µM), inactives show top-dose activity change, negative = growth inhibition, most hits filed as inhibitors | 12% of 420,000 active | AID 686979; further: on the % scale 0 is the no-effect control and ±100 the full control effect; nearly all actives have a fitted effect of over 55% in size
#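 Chicken DT40 Tdp1-/- cells complemented with human TDP1, 400 cells/well, exposed to compounds plus 20 nM camptothecin for at least 48 h at 37 C; viability read as ATP content by CellTiter-Glo luminescence.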
# HT1080-NT tox: kills 2HG-producing HT-1080-NT fibrosarcoma cells; HT-1080-NT fibrosarcoma viability, CellTiter-Glo ATP luminescence, 48 h; Potency, µM (doses to about 46.1 µM), for inactives: at the highest dose activity, negative = less viability, usual class: cytotoxic; 1.6% of 360,000 active; AID 686970;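 further: NT is the 2HG producing partner of a matched IDH1 knockdown line; 0% = DMSO-treated cells and -100% = media-only wells without cells; nearly all actives have a fitted effect of over 55% in size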
#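 Compounds were tested in concentration-response format on HT-1080-NT cells for 48 hours at 37 degrees C. Cell viability came from CellTiter-Glo luminescence; curves were classified by r2, response magnitude and activity.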
# HT1080 IDH1KD tx: toxicity to HT-1080 IDH1 knockdown cells (counter line) | 2% of 360,000 active | HT-1080 IDH1 knockdown viability, ATP luminescence, 48 h | Potency, µM (top dose mostly 46.1 µM), for the others: at the highest dose activity, negative = toxicity, most hits filed as cytotoxic;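 further: 0% = DMSO wells and -100% = cell-free medium wells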
#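 Luminescent ATP read-out (CellTiter-Glo, 10 min at room temperature) after 48 h compound exposure at 37 °C gave viability of IDH1-knockdown HT-1080 cells. Activity was normalised to DMSO and cell-free wells, then fitted as concentration-response curves.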
# TGFb SMAD3 inh: inhibitors of TGF-b signaling | HepG2 CAGA-GFP TGF-b/SMAD3 reporter, GFP fluorescence, 18 h; TGF-beta stimulated, 500 pg/mL final | Potency, µM (doses to about 46.1 µM), without a hit: at the highest dose activity, negative = inhibition, usual class: inhibitors | 1.2% of 410,000 active; further: on the % scale 0 is the no-effect control and ±100 the full control effect; nearly all actives have a fitted effect of over 65% in size
#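 Read-out: total well GFP (ex488/em500-530) summed from mean per-cell fluorescence. Cells: HEPG2 CAGA-GFP, 1% FBS DMEM, 18 h at 37 degrees C with 500 pg/mL final TGF-beta. Unstimulated wells served as the full-inhibition control; stimulated DMSO wells = 0%.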
# HepG2 viability: counter-screen for TGF-b inhibitors: cytotoxicity in HepG2 cells; AID 588856; 0.76% of 410,000 active; HepG2 CAGA-GFP viability, ATP luminescence, 18 h; Potency, µM (top dose mostly 46.1 µM), inactives show at the highest dose activity change, negative = cytotoxicity, actives largely listed as cytotoxic
#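 HepG2 CAGA-GFP cells (1000/well, DMEM with 1% FBS) received compound, then TGF-beta at 500 pg/mL final, and were incubated 18 hours at 37 degrees C. Viability was read by CellTiter-Glo luminescence. Media-only wells were set as complete cell-killing and DMSO as no toxicity.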
# Numbers without * were called inactive; ? = inconclusive; . = not tested or not shown; [ ] = remark or other dose. The list is not random: actives were taken first. Their share in the collection is about 17%. The call rests on the fitted dose curve; in most records, active means well fitted curve in the direction sought with a large enough effect; inconclusive means small, poorly fitted or top-dose-only effect, or another doubt; inactive means no such curve, though single readings can be large; an effect the other way counts as inactive or inconclusive. Potency means the concentration at half of the fitted maximal effect.
SMILES,TDP1 cell noCPT,TDP1 cell CPT,HT1080-NT tox,HT1080 IDH1KD tx,TGFb SMAD3 inh,HepG2 viability
Cc1cc(NC(=O)c2ccc3c(c2)N(Cc2cccc(Cl)c2)C(=O)c2ccccc2S3(=O)=O)ccc1Br,.,.,.,.,-11.7%,-11.4%
CN1CCC2(CC1)N=C(c1ccc(F)cc1)C(=S)N2C(=O)c1ccc(C(C)(C)C)cc1,5.8µM*,7.31µM*,?,?,?,-55.3%
COc1cc(SC)ccc1C(=O)N1CCn2c3c(c4cc(C)ccc42)CCCC31 (configuration not stated),?,-2.5%,.,.,-5.8%,16.2%
CCO[C@@H]1OC(C(=O)N2CCN(Cc3ccccc3)CC2)=C[C@H](c2coc3ccccc3c2=O)[C@H]1CCCO,7.31µM*,8.2µM*,-2.8%,-5.3%,?,-21.7%
CCOc1ccc(-c2nnc(-c3cccnc3)o2)cc1OCC,16.4µM*,?,-12.7%,1.9%,6.7%,0.2%
O=C(Nc1nc2cc3c(cc2s1)OCO3)C1=COCCO1,13µM*,8.2µM*,13µM*,18.4µM*,-3.5%,8.91µM*
CCOc1ccccc1N1CCN(Cc2cccc(OC)c2O)CC1,?,?,7.9%,-24.0%,-23.6%,7.4%
COc1ccccc1Cc1c(-c2cccc(Cl)c2)nc2ccc(C)cn12,14.6µM*,18.4µM*,?,?,12.6µM*,-45.2%
CCN(Cc1ccncc1)C(=O)CCc1nnc(CCc2ccc(OC)cc2)o1,-28.5%,-2.4%,11.8%,-4.9%,-3.2%,-8.0%
CC(C)n1c(/N=C/c2ccccc2O)nc2ccccc21,-8.0%,9.7%,-0.5%,-0.9%,0.8%,0.0%
CC(Sc1nnc2ccccn12)C(N)=O (configuration not stated),0.3%,1.0%,-2.1%,8.9%,4.1%,1.7%
CCCN(CCC)CCNC(=O)C1CCN(c2nc3ccc(CC)cc3s2)CC1,6.51µM*,8.2µM*,.,.,?,-61.6%
NC(C(=O)O)C(CC(=O)O)c1ccc(Cl)cc1 (configuration not stated),1.2%,-1.1%,.,.,.,.
O=C(O)[C@H]1CN(CCCP(=O)(O)O)CCN1,-5.7%,23.3%,.,.,.,.
Cc1ccc(S(=O)(=O)N2CCN(c3nc(-c4cccs4)nc4c3ncn4COC(=O)C(C)(C)C)CC2)cc1,0.5%,-4.1%,5.1%,0.3%,.,.
COc1ccc(-c2cc(=O)oc3cc(OC(C)C(=O)NCc4ccccn4)ccc23)cc1 (configuration not stated),?,20.6µM*,-1.2%,-5.9%,2.4%,-14.1%
O=P(C(=S)Nc1ccccc1Cl)(c1ccccc1)c1ccccc1,14.6µM*,9.2µM*,-6.1%,-11.9%,0.1%,-23.3%
CCCc1cc(=O)oc2cc(OC(=O)CN3C(=O)NC4(CCCC4)C3=O)ccc12,-26.8%,-21.0%,-3.9%,-3.3%,1.0%,2.7%
COc1ccc(NC(=O)C(C)n2c(C)c3cnn(-c4ccccc4)c(=O)c3c2C)cc1Cl (configuration not stated),18.4µM*,23.1µM*,.,.,?,-35.4%
O=S(=O)(c1ccccc1Br)N(CC(O)COCc1ccccc1)C1CC1 (configuration not stated),-21.0%,?,-2.8%,4.2%,-15.5%,-28.1%
Cn1c(-n2c(-c3ccco3)nc3ccccc3c2=O)nc2ccccc21,5.8µM*,3.66µM*,-22.0%,?,2.8%,-27.5%
COc1cc(-c2csc(CCn3nc(C)cc3C)n2)cc(OC)c1OC,18.4µM*,20.6µM*,-2.8%,2.5%,43.7%,0.5%
CCN(CC)c1ccc(NC(=O)CCS(=O)(=O)c2ccc3c(c2)oc(=O)n3C)c(C)c1,-8.2%,?,.,.,-25.7%,0.9%
COc1cc(OC)c(OC)cc1/C=C/c1nccc2ccccc12,?,?,.,.,-20.1%,-16.8%
Clc1cccc(-c2nc3c4ccccc4ccn3c2Cc2ccccc2)c1,?,?,-29.0%,?,-19.1%,-5.6%
SMILES,TDP1 cell noCPT,TDP1 cell CPT,HT1080-NT tox,HT1080 IDH1KD tx,TGFb SMAD3 inh,HepG2 viability
NNc1nc(Nc2ccccc2)nc(N2CCCCC2)n1,?,?,-4.1%,?,3.3%,-7.4%
COc1ccc(/C=N/N2C(=O)CN(C(=O)c3ccccc3)C2c2ccc(OC)cc2)cc1 (configuration not stated),?,-25.3%,-4.7%,-13.7%,22.9%,23.5%
CCN(C(=O)Cn1nnc2sc3c(c2c1=O)CCC(C(C)(C)C)C3)c1cccc(C)c1 (configuration not stated),20.6µM*,16.4µM*,.,.,-1.7%,-1.2%
COC(=O)[C@H](Cc1ccccc1)NC(=O)c1cc(COc2c(F)cccc2F)on1,-13.2%,-23.6%,-14.2%,-6.7%,-15.5%,-13.1%
CC1CCN(c2ccc(NC(=O)c3ccc([N+](=O)[O-])o3)cc2)CC1,3.26µM*,4.61µM*,16.4µM*,7.31µM*,?,-85.3%
Fc1cccc2sc(Nc3nc4ccccc4s3)nc12,11.6µM*,?,-11.6%,-10.2%,-0.5%,-22.6%
CCC(CO)Oc1cc(NCc2ccc(OC)cc2)c2ncn(C(C)C)c2c1 (configuration not stated),?,?,0.4%,-5.8%,?,-11.7%
O=C(Nc1cccc(F)c1)Nc1ccc2c(c1)OCO2,?,?,-20.9%,-25.6%,-20.6%,-15.2%
C=CCOC(=O)C1=C(C)OC(N)=C(C#N)C1c1ccccc1F (configuration not stated),?,?,-3.8%,-3.0%,-20.9%,-16.8%
Cc1ccc(C2C(=O)N(C3CCCCCC3)CC(=O)N2C(C)C)cc1 (configuration not stated),25.9µM*,?,.,.,?,-16.1%
CCC(=O)NC(=S)Nc1ccc(NC(=O)COc2ccc(Cl)c(C)c2)cc1,16.4µM*,13µM*,-6.5%,-12.8%,?,8.1%
Cc1[nH]c2ccccc2c1/C=N/NC(=O)C1CC1(c1ccccc1)c1ccccc1 (configuration not stated),?,?,?,?,?,-92.9%
CCCN(CCC)CCCNC(=O)C1CCN(c2nc3ccc(CC)cc3s2)CC1,5.17µM*,5.8µM*,.,.,?,-50.6%
COc1ccc(OCCN2CCC(C(=O)NC(C)c3cccc4ccccc34)CC2)cc1 (configuration not stated),?,?,-12.5%,4.8%,24.0%,-28.2%
COc1ccccc1-c1ccnc(-n2ncc(C(=O)N(C)C(C)c3ccon3)c2C2CC2)n1 (configuration not stated),-22.6%,-11.5%[9.04 µM],.,.,.,.
CCSc1nc2ccccc2n1C(=O)/C=C\c1ccc(OC)c(OC)c1,5.17µM*,4.61µM*,-19.5%,?,-26.7%,-3.1%
COc1ccc(OC)c(NC(=O)Nc2c(O)ccc3ccccc23)c1,?,14.6µM*,-14.3%,-8.7%,?,-41.3%
